# Measured values from PubChem BioAssay (Tox21).
# A number with no mark means an inactive call. Records with an inconclusive call do not appear. Entries that show only a call come without a potency. Calls of active or inactive are those of the source. Unless noted, calls follow the shape of the dose curve; as a rule, active = well fitted curve in the direction sought with a large enough effect in the repeat runs; inconclusive = weak or mixed curves; inactive = no such curve, though single readings can be large; an effect the other way counts as inactive or inconclusive.
# What was measured:
# [1] = target: Progesterone receptor (Homo sapiens) (UniProt P06401); experiment: qHTS assay to identify small molecule antagonists of the progesterone receptor (PR) signaling pathway (AID 1346795; active = well fitted inhibition curve with a large enough effect in the signal ratio in the repeat runs, not every such curve was filed as active; the % refers to the signal ratio)
# Summary of the method: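 PR-UAS-bla HEK293T cells carrying a UAS-driven beta-lactamase reporter were plated in medium with 2% charcoal-stripped FBS and rested 6 hr at 37C. Compounds were added with 1 nM R5020 (final) for 16 hr, then FRET substrate loaded 2 hr at room temperature.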
# [2] = qHTS assay to identify small molecule antagonists of the progesterone receptor (PR) signaling pathway - cell viability counter screen (AID 1346798); also: series mostly up to about 92 µM; nearly all actives have a fitted effect of over 50% in size
# Summary of the method: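 PR-UAS-bla HEK293T cells in medium with 2% charcoal-stripped FBS were treated with compounds plus R5020 for 16 hr at 37C. Cell viability was then read by CellTiter-Glo luminescence after 30 min at room temperature in the same wells.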
# [3] = qHTS assay to identify small molecule agonists of the progesterone receptor (PR) signaling pathway - cell viability counter screen (AID 1346799; calls by dose curve; also: nearly all actives have a fitted effect of over 45% in size)
# Summary of the method: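 PR-UAS-bla HEK293T cells, 3,000 per well in medium with 2% charcoal-stripped FBS, were preincubated 6 hr at 37C, then exposed to compounds for 16 hr; viability was read as CellTiter-Glo luminescence after 30 min at room temperature.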
# [4] = qHTS assay to identify small molecule antagonists of the TGF-beta/Smad signaling pathway - cell viability counter screen (AID 1346824); also: nearly all actives have a fitted effect of over 50% in size
# Summary of the method: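 SBE-bla HEK 293T cells, incubated overnight, then compound plus 0.25 ng/mL TGF-beta1 (stock added) for 5 hr at 37 C. Viability was read in the same wells by CellTiter-Glo luminescence after 30 min at room temperature.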
# [5] = qHTS assay to identify small molecule agonists of the TGF-beta/Smad signaling pathway - cell viability counter screen (AID 1346829); also: top concentration of the series differs between compounds; nearly all actives have a fitted effect of over 45% in size
# Summary of the method: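 After overnight seating at 37 C and 5% CO2, reporter cells got compounds for 5 hr and FRET substrate for 2 hr; cell viability then came from CellTiter-Glo luminescence.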
# [6] = qHTS assay to identify small molecule agonists of the TGF-beta/Smad signaling pathway (AID 1346859; active = well fitted activation curve with a large enough effect in the signal ratio in the repeat runs, not every such curve was filed as active; the % refers to the signal ratio; also: series mostly up to about 77 µM)
# Summary of the method: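 HEK 293T cells stably carrying a beta-lactamase reporter driven by the Smad binding element were seeded overnight, exposed to DMSO-dissolved compounds for 5 hr at 37 C, 5% CO2, then loaded with FRET substrate for 2 hr at room temperature.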
# [7] = target: Thyrotropin-releasing hormone receptor (Homo sapiens) (UniProt P34981); experiment: qHTS assay to identify small molecule agonists of the thyrotropin-releasing hormone receptor (TRHR) signaling pathway (AID 1346891; calls by dose curve; also: series mostly up to about 58 µM)
# Summary of the method: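 TRHR-expressing HEK293 cells were plated 18 h at 37 °C/5% CO2, loaded with calcium dye 2 h at 37 °C, then given compound in DMSO; fluorescence was read kinetically for 3 min at 1 s intervals.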
# [8] = Human pregnane X receptor (PXR) small molecule agonists, qHTS cell viability counter screen (AID 1346977); also: nearly all actives have a fitted effect of over 50% in size; also: potency is read from the fitted curve at half-maximal effect
# Summary of the method: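 PXR-Luc HepG2 cells in medium with 5% charcoal-stripped FBS were pre-incubated 5hr, then exposed to compounds for 24hr at 37C. Viability was read in the same wells by CellTiter-Fluor fluorescence, reagent added after 23hr with a 1hr incubation.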
# [9] = Caspase-3/7 induction in HepG2 cells by small molecules, qHTS assay (AID 1346978); also: nearly all actives have a fitted effect of over 15% in size; also: potency is read from the fitted curve at half-maximal effect
# Summary of the method: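 Wild-type HepG2 cells, 2,000/well, settled 5 hr at 37 C and 5% CO2, then compound-treated for 17 hr; caspase-3/7 activity read by luminescent Caspase-Glo 3/7 after 30 min at room temperature.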
# [10] = target: Thyrotropin-releasing hormone receptor (Homo sapiens) (UniProt P34981); experiment: qHTS assay to identify small molecule antagonists of the thyrotropin-releasing hormone receptor (TRHR) signaling pathway (AID 1346877; active = well fitted inhibition curve with a large enough effect in the repeat runs, not every such curve was filed as active; also: series mostly up to about 51 µM)
# Summary of the method: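 In this cell-based calcium flux format, HEK293 cells expressing TRHR received test compound for 5 min before the agonist TRH (1 nM final). Dye loading lasted 2 h at 37 °C.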
# Thyrotropin-releasing hormone receptor (Homo sapiens), sequence (P34981 whole entry, looked up): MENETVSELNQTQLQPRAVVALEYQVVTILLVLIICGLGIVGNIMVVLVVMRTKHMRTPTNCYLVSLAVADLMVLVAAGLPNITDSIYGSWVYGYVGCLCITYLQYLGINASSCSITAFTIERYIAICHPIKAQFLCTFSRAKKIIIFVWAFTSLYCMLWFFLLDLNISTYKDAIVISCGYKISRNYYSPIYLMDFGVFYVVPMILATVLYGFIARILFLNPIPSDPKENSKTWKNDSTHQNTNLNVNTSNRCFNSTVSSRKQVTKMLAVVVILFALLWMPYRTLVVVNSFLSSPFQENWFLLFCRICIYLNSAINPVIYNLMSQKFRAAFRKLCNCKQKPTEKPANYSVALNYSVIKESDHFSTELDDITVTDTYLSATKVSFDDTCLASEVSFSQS
# Progesterone receptor (Homo sapiens), sequence (P06401 whole entry, looked up): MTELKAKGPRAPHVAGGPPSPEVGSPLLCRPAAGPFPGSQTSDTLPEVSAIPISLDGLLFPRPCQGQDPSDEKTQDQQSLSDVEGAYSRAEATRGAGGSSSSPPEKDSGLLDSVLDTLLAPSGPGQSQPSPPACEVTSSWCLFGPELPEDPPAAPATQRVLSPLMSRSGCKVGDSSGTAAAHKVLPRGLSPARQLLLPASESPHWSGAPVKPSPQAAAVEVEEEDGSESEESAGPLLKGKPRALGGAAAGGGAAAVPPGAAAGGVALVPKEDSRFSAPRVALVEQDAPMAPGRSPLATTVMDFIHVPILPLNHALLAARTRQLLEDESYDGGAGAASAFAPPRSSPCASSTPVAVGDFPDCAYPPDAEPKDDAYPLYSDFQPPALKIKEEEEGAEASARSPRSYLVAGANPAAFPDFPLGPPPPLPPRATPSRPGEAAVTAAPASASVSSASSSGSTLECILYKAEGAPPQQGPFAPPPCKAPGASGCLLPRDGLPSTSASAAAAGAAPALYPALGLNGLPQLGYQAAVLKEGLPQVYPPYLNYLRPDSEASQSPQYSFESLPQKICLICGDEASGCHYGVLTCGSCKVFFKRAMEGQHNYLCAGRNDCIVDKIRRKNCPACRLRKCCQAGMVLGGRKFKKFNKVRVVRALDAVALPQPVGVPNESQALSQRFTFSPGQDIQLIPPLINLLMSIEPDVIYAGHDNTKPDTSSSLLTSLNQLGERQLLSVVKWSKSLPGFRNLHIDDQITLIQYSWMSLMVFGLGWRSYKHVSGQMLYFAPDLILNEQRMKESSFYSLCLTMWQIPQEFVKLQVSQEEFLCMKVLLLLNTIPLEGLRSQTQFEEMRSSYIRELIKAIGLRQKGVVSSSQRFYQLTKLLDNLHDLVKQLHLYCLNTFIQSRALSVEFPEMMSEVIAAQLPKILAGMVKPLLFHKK
structure (smiles),measurement,setting,value
CCc1cccc(CC)c1NC(=O)CN(CC(=O)O)CC(=O)O,Potency,[1],inactive
same,Potency,[2],inactive
same,Potency,[3],inactive
same,Potency,[4],inactive
same,Potency,[5],inactive
same,Potency,[6],inactive
same,outcome,[7],inactive
same,Potency,[8],inactive
same,Potency,[9],inactive
COC(=O)c1ccccc1C,Potency,[1],inactive
same,Potency,[2],inactive
same,Potency,[3],inactive
same,Potency,[4],inactive
same,Potency,[5],inactive
same,Potency,[6],inactive
same,Potency,[8],inactive
CC1(C)CC(O)CC(C)(C)N1,Potency,[1],inactive
same,Potency,[2],inactive
same,Potency,[3],inactive
same,Potency,[4],inactive
same,Potency,[5],inactive
same,Potency,[10],inactive
same,outcome,[7],inactive
same,Potency,[8],inactive
CCCCOC(=O)CO,Potency,[1],inactive
same,Potency,[2],inactive
same,Potency,[3],inactive
same,Potency,[4],inactive
same,Potency,[5],inactive
same,Potency,[10],inactive
same,outcome,[7],inactive
same,Potency,[8],inactive
same,Potency,[9],inactive
O[C@@H]([C@H](O)[C@H](O)CBr)[C@H](O)CBr,Potency,[1],inactive
same,Potency,[2],inactive
same,Potency,[3],inactive
same,Potency,[4],inactive
same,Potency,[5],inactive
same,Potency,[6],inactive
same,Potency,[8],inactive
same,Potency,[9],inactive
C=Cc1ccccc1C=C,Potency,[1],inactive
same,Potency,[2],inactive
same,Potency,[3],inactive
same,Potency,[4],inactive
same,Potency,[5],inactive
same,Potency,[6],inactive
same,outcome,[7],inactive
same,Potency,[8],inactive
same,Potency,[9],inactive
CCC(CC)C(C)CCOC(C)=O (stereo not given),Potency,[1],inactive
same,Potency,[2],inactive
same,Potency,[3],inactive
same,Potency,[4],inactive
same,Potency,[5],inactive
same,outcome,[7],inactive
same,Potency,[8],inactive
O=C(/C=C/c1ccc(O)c(O)c1)O[C@@H](C(=O)O)[C@@H](OC(=O)/C=C/c1ccc(O)c(O)c1)C(=O)O,Potency,[1],inactive
same,Potency,[2],inactive
same,Potency,[3],inactive
same,Potency,[4],inactive
same,Potency,[5],inactive
same,Potency,[10],inactive
same,outcome,[7],inactive
same,Potency,[9],inactive
CCCCC(CC)COC(=O)CCCCC(=O)OCc1ccccc1 (stereo not given),Potency,[1],inactive
same,Potency,[2],inactive
same,Potency,[3],inactive
same,Potency,[4],inactive
same,Potency,[5],inactive
same,Potency,[6],inactive
same,Potency,[8],inactive
same,Potency,[9],inactive
c1ccsc1,Potency,[1],inactive
same,Potency,[2],inactive
same,Potency,[3],inactive
same,Potency,[4],inactive
same,Potency,[5],inactive
same,outcome,[7],inactive
same,Potency,[8],inactive
same,Potency,[9],inactive
CCCC(=O)OC(C)(C)Cc1ccccc1,Potency,[1],inactive
same,Potency,[2],inactive
same,Potency,[3],inactive
same,Potency,[4],inactive
same,Potency,[5],inactive
same,Potency,[6],inactive
same,outcome,[7],inactive
same,Potency,[8],inactive
same,Potency,[9],inactive
CCOC(=O)NNc1ccc(N(CC)CC(C)O)nn1 (stereo not given),Potency,[1],inactive
same,Potency,[2],inactive
same,Potency,[3],inactive
same,Potency,[4],inactive
same,Potency,[5],inactive
same,Potency,[10],inactive
same,outcome,[7],inactive
same,Potency,[8],inactive
same,Potency,[9],inactive
COc1ccc(NC(=O)CC(C)=O)cc1,Potency,[1],inactive
same,Potency,[2],inactive
same,Potency,[3],inactive
same,Potency,[4],inactive
same,Potency,[5],inactive
same,Potency,[6],inactive
same,outcome,[7],inactive
same,Potency,[8],inactive
same,Potency,[9],inactive
Cc1cccc(C)c1NC(=O)c1ccc(N)cc1,Potency,[1],inactive
same,Potency,[2],inactive
same,Potency,[3],inactive
same,Potency,[5],inactive
same,Potency,[6],inactive
same,Potency,[8],inactive
same,Potency,[9],inactive
COC(C)=O,Potency,[1],inactive
same,Potency,[2],inactive
same,Potency,[3],inactive
same,Potency,[4],inactive
same,Potency,[5],inactive
same,Potency,[8],inactive
same,Potency,[9],inactive
CCc1ccc(Br)cc1,Potency,[1],inactive
same,Potency,[2],inactive
same,Potency,[3],inactive
same,Potency,[4],inactive
same,Potency,[5],inactive
same,Potency,[6],inactive
same,Potency,[8],inactive
Sc1nc2ccccc2s1,Potency,[1],inactive
same,Potency,[2],inactive
same,Potency,[3],inactive
same,Potency,[5],inactive
same,Potency,[6],inactive
same,Potency,[10],inactive
same,outcome,[7],inactive
same,Potency,[8],inactive
same,Potency,[9],inactive
C[C@@H](O)[C@H](N)C(=O)O,"activity change, negative = inhibition",[1],8.03% [at 18.9 µM]
same,"activity change, negative = cytotoxicity",[2],-0.923% [at 18.9 µM]
same,"activity change, negative = cytotoxicity",[3],-6.31% [at 19 µM]
same,"viability change, negative = cytotoxic",[4],4.73% [at 15.8 µM]
same,"activity change, negative = cytotoxicity",[5],1.96% [at 15.8 µM]
same,activation,[7],0.352% [at 11.8 µM]
same,"activity change, negative = cytotoxicity",[8],14% [at 19 µM]
same,caspase activation,[9],-1.24% [at 19 µM]
O=C(O)c1ccc2cc(C(=O)O)ccc2c1,Potency,[1],inactive
same,Potency,[2],inactive
same,Potency,[3],inactive
same,Potency,[4],inactive
same,Potency,[5],inactive
same,Potency,[10],inactive
same,outcome,[7],inactive
same,Potency,[8],inactive
same,Potency,[9],inactive
CC(C)(C)c1ccc(C(O)CCCN2CCC(C(O)(c3ccccc3)c3ccccc3)CC2)cc1 (stereo not given),Potency,[1],inactive
same,Potency,[2],inactive
same,Potency,[3],inactive
same,Potency,[4],inactive
same,Potency,[8],inactive
same,Potency,[9],11.9 µM (active)
Nc1ccc(NCCO)c([N+](=O)[O-])c1,Potency,[1],inactive
same,Potency,[2],inactive
same,Potency,[3],inactive
same,Potency,[4],inactive
same,Potency,[5],inactive
same,Potency,[10],inactive
same,outcome,[7],inactive
same,Potency,[8],48.6 µM (active)
same,Potency,[9],inactive
CCCC1CCC(=O)CC1,Potency,[1],inactive
same,Potency,[2],inactive
same,Potency,[3],inactive
same,Potency,[5],inactive
same,Potency,[6],inactive
same,Potency,[10],inactive
same,outcome,[7],inactive
same,Potency,[8],inactive
same,Potency,[9],inactive
CCCCN(CCCC)CC(O)c1cc(Cl)cc2c1-c1ccc(Cl)cc1/C2=C/c1ccc(Cl)cc1 (stereo not given),Potency,[1],inactive
same,Potency,[2],inactive
same,Potency,[3],inactive
same,Potency,[4],inactive
same,Potency,[5],inactive
same,Potency,[10],inactive
same,outcome,[7],inactive
same,Potency,[8],29.8 µM (active)
NC(=O)c1cccc([N+](=O)[O-])c1,Potency,[1],inactive
same,Potency,[2],inactive
same,Potency,[3],inactive
same,Potency,[4],inactive
same,Potency,[5],inactive
same,Potency,[10],inactive
same,outcome,[7],inactive
same,Potency,[8],inactive
same,Potency,[9],inactive
CC(CO)Oc1ccccc1 (stereo not given),Potency,[1],inactive
same,Potency,[2],inactive
same,Potency,[3],inactive
same,Potency,[5],inactive
same,Potency,[6],inactive
same,Potency,[10],inactive
same,outcome,[7],inactive
same,Potency,[8],inactive
same,Potency,[9],inactive
O=C(O)c1cc(-c2ccc(F)cc2F)ccc1O,Potency,[1],inactive
same,Potency,[2],inactive
same,Potency,[3],inactive
same,Potency,[4],inactive
same,Potency,[5],inactive
same,Potency,[8],inactive
same,Potency,[9],inactive
O=C(O)c1cccc(C(F)(F)F)c1,Potency,[1],inactive
same,Potency,[2],inactive
same,Potency,[3],inactive
same,Potency,[4],inactive
same,Potency,[5],inactive
same,Potency,[6],inactive
same,Potency,[8],inactive
same,Potency,[9],inactive
